From PubChem
Shown are actives, neighbours in structure and some others; about 19% of the full set was active somewhere.
KB-3-1 tox: qHTS assay for MDR1-selective chemotherapeutics: Primary screen using the parental adenocarcinoma cell KB-3-1 | KB-3-1 viability, CellTiter-Glo ATP luminescence, 72 h | Potency, µM (titrated, usually from 46.1 µM), actives largely listed as cytotoxic | 400,000 compounds, 1.4% hits | AID 1347075, 2019; also: nearly all actives have a fitted effect of over 60% in size
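Cytotoxicity in the drug-sensitive parental line KB-3-1 was scored as loss of CellTiter-Glo luminescence following 72 h incubation with compound. Values come from curve fitting of normalized concentration-response data.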
HT1080NT lethal: qHTS for induction of synthetic lethality in tumor cells producing 2HG: qHTS for the HT-1080-NT fibrosarcoma cell line. 360,000 compounds, 1.6% hits. AID 686970, 2013. Potency, µM (doses to about 46.1 µM), for inactives: at the top dose activity, negative = less viability, actives largely listed as cytotoxic. HT-1080-NT fibrosarcoma viability, CellTiter-Glo ATP luminescence, 48 h;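 also: NT is the 2HG producing partner of a matched IDH1 knockdown line; 0% = DMSO-treated cells and -100% = media-only wells without cells; nearly all actives have a fitted effect of over 55% in size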
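Read-out is CellTiter-Glo luminescence after 10 minutes at room temperature, following 48 hours' compound treatment of HT-1080-NT cells (750 cells/well, RPMI, 5% FBS, 37 degrees C).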
TDP1 cell noCPT: qHTS for Inhibitors of human tyrosyl-DNA phosphodiesterase 1 (TDP1): qHTS in cells in absence of CPT. DT40 Tdp1-/- hTDP1 cells, no CPT, ATP luminescence, 48 h. Potency, µM (doses to about 46.2 µM), for the others: at the top dose activity change, negative = growth inhibition, usual class: inhibitors. 420,000 compounds, 15% hits; also: nearly all actives have a fitted effect of over 55% in size
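A cellular qHTS used chicken DT40 cells lacking endogenous Tdp1 but carrying stably transfected human TDP1. Compounds were applied without camptothecin, and cell growth kinetics were judged by ATP-dependent luminescence after ≥48 hr.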
TDP1 cell CPT: qHTS for Inhibitors of human tyrosyl-DNA phosphodiesterase 1 (TDP1): qHTS in cells in presence of CPT; AID 686979, 2013; chicken DT40 Tdp1-/-;hTDP1 cells + 20 nM CPT, ATP luminescence, 48 h; 420,000 compounds, 12% hits; Potency, µM (highest dose often 46.2 µM), without a hit: at the highest dose activity change, negative = growth inhibition, hits mostly inhibitors; also: nearly all actives have a fitted effect of over 55% in size
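Chicken DT40 Tdp1-/- cells complemented with human TDP1, 400 cells/well, exposed to compounds plus 20 nM camptothecin for at least 48 h at 37 C; viability read as ATP content by CellTiter-Glo luminescence.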
KB-V1 MDR tox: qHTS assay for MDR1-selective chemotherapeutics: Primary screen using the drug-selected MDR subline cells KB-V1; AID 1347076, 2019; KB-V1 MDR cells viability, CellTiter-Glo, 72 h; 400,000 compounds, 3.4% hits; Potency, µM (titrated, usually from 46.1 µM), most hits filed as cytotoxic; also: nearly all actives have a fitted effect of over 60% in size
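Cytotoxicity toward P-gp-expressing KB-V1 cells was determined as loss of CellTiter-Glo luminescence after 72 h at 37 degrees C. Compounds were tested in quantitative HTS format across a concentration range, with curves fitted to normalized data.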
HT1080 IDH1KD tx: qHTS for induction of synthetic lethality in tumor cells producing 2HG: qHTS for the HT-1080-IDH1KD cell line | Potency, µM (highest dose often 46.1 µM), inactives show at the highest dose activity, negative = toxicity, hits mostly cytotoxic | 360,000 compounds, 2% hits | HT-1080 IDH1 knockdown viability, ATP luminescence, 48 h;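 also: 0% = DMSO wells and -100% = cell-free medium wells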
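CellTiter-Glo luminescence after 48 h compound exposure at 37 degrees C of IDH1-knockdown HT-1080 cells in 5% FBS RPMI. %Activity scaled between DMSO wells and cell-free media wells, with curves fitted and assigned curve classes.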
Active calls of the source: *; i = inactive; ? = inconclusive; · = no result given; ! = not active in a repeat; [ ] = dose if it differs, or a comment. Calls follow the shape of the dose curve; as a rule, active = well fitted curve in the direction sought with a large enough effect; inconclusive = small, poorly fitted or top-dose-only effect, or another doubt; inactive = no such curve, though single readings can be large; an effect the other way counts as inactive or inconclusive. Unless noted, % is scaled to controls: 0 for no effect and ±100 for the full control effect; potency is read from the fitted curve at half-maximal effect.

SMILES	KB-3-1 tox	HT1080NT lethal	TDP1 cell noCPT	TDP1 cell CPT	KB-V1 MDR tox	HT1080 IDH1KD tx
CC(C)C(=O)Nc1cccc(NC(=S)NC(=O)c2ccc(Cl)cc2)c1	?	?	16µM*	?	2.9µM*	?
CC[C@]12c3[nH]c4cc(-c5ccco5)ccc4c3CCN1C(=O)[C@@H](CC(=O)NCCN1CCOCC1)C[C@@H]2C(=O)N1CCN(C(=O)c2ccco2)CC1	i	7%	-16%	-13%	i	4%
Cc1c(C)c2ccc(O[C@@H]3O[C@H](CO)[C@@H](O)[C@H](O)[C@H]3O)c(C)c2oc1=O	i	6%	-23%	28%	i	13%
Cc1cccc(-n2ccnc2SCC(=O)Nc2nnc(C)s2)c1	i	-6%	15µM*	?	i	?
O=S(=O)(NCC(Nc1ccccc1)c1ccccc1)c1ccc(Cl)cc1 (centres undefined)	i	-16%	29µM*	?	21µM*	-11%
C=CCNC(=O)c1ccc2nc(-c3ccccc3)c(-c3ccccc3)nc2c1	i	-4%	?	?	i	-6%
CCN1C(=O)c2cccc3c(S(=O)(=O)N(C(=O)c4cccnc4)c4ccc(OC)cc4)ccc1c23	i	?	12µM*	?	i	?
O=C(NCC(c1ccco1)N1CCCC1)c1ccc(Cl)cc1 (centres undefined)	i	4%	-5%	-7%	i	9%
O=C(Nc1ccc(Cl)c(Cl)c1)Nc1ccccn1	i	15%	-13%	-25%	i	5%
CCc1c(C)sc(NC(=O)c2cc(-c3ccc(OC)cc3)on2)c1C#N	i	·	-3%	0%	?	·
COc1ccc(OC)c(N(CC(=O)NC2CCCC2)S(=O)(=O)c2ccc(OC)c(OC)c2)c1	?	6%	15µM*	15µM*	?	4%
CN(CCO)C(=O)c1cn(C2CCCN(Cc3ccc(C(F)(F)F)cc3)C2)nn1 (centres undefined)	·	·	?	2%[9.04 µM]	·	·
O=C(CCCN1C(=O)/C(=C\c2cccs2)SC1=S)Nc1ccc(O)cc1	i	-6%	?	26µM*	i	-27%
CCOc1ccc(CCNC(=O)C2CCCN(c3ncnc4c3nc3n4CCCCC3)C2)cc1 (centres undefined)	i	14%	23µM*	?	i	13%
COc1ccc2cc(CNCc3ccccc3Cl)c(N3CCCC(CO)C3)nc2c1 (centres undefined)	·	·	?	25%[9.04 µM]	·	·
Cc1cc(C)c(OCC(=O)Nc2nnc(C3CC3)s2)c(C)c1	i	-3%	-18%	-26%	i	-9%
Cc1ccc(S(=O)(=O)Nc2ccc(N3CCCCC3)cc2)cc1	i	-12%	?	?	i	-12%
COc1ccccc1CNc1nc(NCCOc2ccccc2)c2sccc2n1	?	?	5.8µM*	5.8µM*	21µM*	?
CCC1=Nc2cc(C(=O)NCC3CCCO3)ccc2Sc2ccc(Br)cc21 (centres undefined)	6.5µM*	?	3.3µM*	3.7µM*	6.5µM*	9.2µM*
CCc1ccc(C(=O)C(C)OC(=O)Cc2n[nH]c(=O)c3ccccc23)cc1 (centres undefined)	9.2µM*	?	7.3µM*	6.5µM*	?	13µM*
CCc1ccc(-c2nc(CSCC(=O)NCCCN3CCCC3=O)c(C)o2)cc1	i	-1%	?	?	16µM*	-4%
CCCN1C(=O)c2[nH]nc(-c3cc(Cl)c(C)cc3O)c2C1c1ccc(O)c(OC)c1 (centres undefined)	i	?	?	?	i	16µM*
CCCCN1CC[C@H]2C=CC[C@@H](C(=O)NC3CCCCC3)[C@H]2C1=O	i	·	?	?	?	·
Cc1ccc2nc(-c3ccc(NC(=O)C(F)(F)F)cc3)sc2c1	?	·	?	-18%	i	·
COCCn1c(=O)[nH]c2cc(C(=O)N3CCN(c4ccc(F)cc4)CC3)ccc2c1=O	i	·	?	?	i	·
SMILES	KB-3-1 tox	HT1080NT lethal	TDP1 cell noCPT	TDP1 cell CPT	KB-V1 MDR tox	HT1080 IDH1KD tx
CCC(CC)NC(=O)Nc1cccc(C)c1C	i	3%	-1%	-14%	i	-8%
NC1=NC(c2ccccc2)CC(=O)N1 (centres undefined)	i	0%	-17%	-16%	i	0%
C=C(C)c1ccc(C(C)(C)NC(=O)N2CCN(C)CC2)cc1	i	-3%	21µM*	16µM*	i	-5%[9.24 µM]
CC/C(=C/c1ccccc1OC)c1cc(-c2ccccc2)cc2oc3ccccc3c12	i	·	?	?	i	·
CCNC(=O)C1(C)CCN(C(=O)c2c(-c3ccccc3)noc2C)C1 (centres undefined)	i	28%	-2%	-22%	i	0%
CCN(CC(=O)Nc1ccc2c(c1)OCCO2)C(=O)c1ccc(S(=O)(=O)N(C)C)cc1	i	2%	-16%	2%	i	-9%
CN1CCCc2ccccc21	i	·	-14%	-1%	i	·
COc1ccc(C(=O)NCC(c2ccc(N(C)C)cc2)N2CCc3ccccc32)cc1 (centres undefined)	i	·	8.2µM*	7.3µM*	i	·
Cc1cc(NC(=O)CCN2CCN(C/C=C/c3ccccc3)CC2)ccc1Br	?	21µM*	?	?	?	23µM*
C#CC[N+]1(CC#Cc2ccccc2)CCCCC1	i	4%	16µM*	16µM*	i	1%
N#CC(C#N)=C1C=CC=CN1/C(=C\c1ccccc1Cl)C(=O)c1ccccc1	?	?	1.2µM*	0.58µM*	?	2.6µM*
CCC1CSC(Nc2ccc(C(=O)/C=C/c3ccc(OC)c(OC)c3)cc2)=N1 (centres undefined)	?	?	13µM*	?	2.9µM*	?
Cn1nc(-c2ccccc2F)c2cc(C(=O)NCc3ccc(Cl)cc3)sc21	i	·	16µM*	?	i	·
COc1cc(CNCc2ccccn2)ccc1OCc1ccc(Cl)c(Cl)c1	i	?	?	?	i	?
O=C(NCc1ccccc1)c1ccc(NC(=O)N2CC3CCCN3c3ccccc32)cc1 (centres undefined)	i	·	?	?	i	·
